Outcome data for 40 compounds are collected here from PubChem BioAssay (NCATS).

Results filed as inconclusive are left out. Activity calls are given as the source filed them. Calls come from the whole dose curve; as a rule, active = well fitted curve in the direction sought with a large enough effect in the signal ratio, with a control signal flat (not every such curve was filed as active); inconclusive = small, poorly fitted or top-dose-only effect, or a change in a side signal; inactive = no such curve, though single readings can be large or run the other way; the % refers to the signal ratio.

The test can be described thus: qHTS Assay for Identification of Small Molecule Inducers of Hypoxia Response (AID 2120). The following applies: hypoxia response reporter cells, beta-lactamase ratio readout; series mostly up to 104 µM. The source says: NIH Chemical Genomics Center [NCGC]
NIH Molecular Libraries Screening Centers Network [MLSCN]
National Institutes of Environmental Health Sciences [NIEHS]
National Toxicology Program [NTP]
Hypoxia-inducible factor-1 (HIF-1) is the major hypoxia-regulated transcription factor that controls cellular responses to low oxygen concentration. HIF-1 is composed of two subunits: hypoxia responsive HIF-1a and constitutively expressed HIF-1b, which is also known as aryl hydrocarbon receptor nuclear translocator. During hypoxic conditions, HIF-1a heterodimerizes with HIF-1b and translocates into the nucleus where the HIF-1 complex binds to the hypoxia-response element (HRE) and activates expression of target genes such as VEGF (vascular endothelial growth factor). The HIF-1 pathway is essential to normal growth and development, and is involved in the pathophysiology of cancer, inflammation, and ischemia.
Using a beta-lactamase reporter-gene under control of the hypoxia response element, a cell-based assay [CellSensor(TM) HRE-bla ME-180 developed by Invitrogen Corp.] was used to measure hypoxia-induced signaling. Library compounds were measured for their ability to induce the reporter gene activity. Compounds were screened in a titration series in 1536-well format. The inducers were identified based on the AC50 values derived from the screening data.
NCGC Assay Protocol Summary
2500 cells/5uL in Opti-MEM medium containing 0.5% dialyzed FBS, 0.1 mM NEAA, 1 mM sodium pyruvate and 10 mM HEPES was dispensed into 1536-well plates and cells were cultured at 37 degrees Celsius for 4-5 hours and then 23 nL of compounds or DMSO were delivered to each well using a pin tool. The plates were incubated at 37 degrees Celsius for 17 hours. 1 uL of CCF4-dye mixture was added to each well. After incubated at room temperature for 2.5 hours the plates were measured on an EnVision plate reader at Excitation 405nm, Emission1=460nm and Emission 2=530nm. The %Activity was determined from the ratio of 460nm/530nm.
For the compound `C=C(C)C(=O)OCC(C)C`, the result was inactive. As for `CC(C)N=C=NC(C)C`, the entry is “inactive”; as for `COC(=O)CCC(=O)OC`, “inactive”; as for `Nc1cc([N+](=O)[O-])ccc1C(=O)O`, “inactive”.

As to `C=CCCCCCC`, the result was inactive.

For the compound `CCOc1ccc(NC(C)=O)cc1N`, the outcome was inactive.

As to `CC(C)C(C)C`, the outcome was inactive. For `Fc1ccccc1` the value was “inactive”; for `CCC=O`, “inactive”; for `O=[N+]([O-])c1cc(C(F)(F)F)ccc1Cl`, “inactive”. For `CCC(C)(C)OC` the value was “inactive”; for `N#Cc1ccccc1`, “inactive”. Consider `CC1(N)CCC(C(C)(C)N)CC1` (stereo not given), for which the result was inactive. As for `COCCOC(=O)c1ccccc1C(=O)OCCOC`, the entry is “inactive”; as for `O=CNc1ccccc1`, “inactive”. `Nc1ccccc1S(=O)(=O)O`: the outcome was inactive.

As to `Cc1ccccc1C(N)=O`, the outcome was inactive. As for `CC(=O)C1(C)CC2=C(CCCC2(C)C)CC1C` (stereo not given), the entry is “inactive”; as for `Cc1ccccc1C(=O)O`, “inactive”; as for `CCN(CC)c1cccc(O)c1`, “inactive”. For the compound `C=C(C)OC(C)=O`, the result was inactive. For `O=C(O[C@@H](C(=O)O)[C@@H](OC(=O)c1ccccc1)C(=O)O)c1ccccc1` the value was “inactive”; for `O=Nc1ccc(NO)cc1`, “inactive”. As for `CC(C)CO`, the entry is “inactive”.

Regarding `NCCCCCCN`, the outcome was inactive. In the case of `C=CC(=O)NC(C)C`, the outcome was inactive. For `c1ccc(Oc2ccccc2)cc1` the value was “inactive”; for `Cc1ccc(C)c([N+](=O)[O-])c1`, “inactive”.

Take `CCOCCOCC`: the result was inactive.

With `C/C=C(/C)C#N`, the outcome was inactive. For `C=Cc1ccc(C=C)cc1` the value was “inactive”; for `CCCCCCCCC`, “inactive”.

As to `OC/C(Br)=C(\Br)CO`, the result was inactive. For `Cc1cc([N+](=O)[O-])ccc1N` the value was “inactive”; for `Cc1ccco1`, “inactive”. For `CC(C)=CCC/C(C)=C/C=O` the value was “inactive”; for `O=C(O)CNC(=O)c1ccc(CO)o1`, “inactive”. For `FC(F)(F)c1cccc(Cl)c1` the value was “inactive”; for `Cc1ccc(Cl)cc1N`, “inactive”; for `C=C(C)C(=O)OC`, “inactive”.
